This is an account of results in PubChem BioAssay (NCI).

About 83,000 compounds went through this panel and 20% of them were active in at least one assay; those are over-represented in the sample as a whole.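 Assay: single dose, 48 h. Readout: percent growth (0 = no net growth; negative = cell death). Active: <10.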 A number with no mark means an inactive call. Activity calls are given as the source filed them.

This assay relates to HL-60(TB) leukemia. The assay is described as follows: NCI-60 one-dose screen, 48 h (100 = growth as untreated, 0 = no growth, -100 = all killed). To be noted: 10 µM unless noted.
Regarding `Fc1ccc2nc3c(cc2c1)CSc1nnc(-c2ccc[nH]c2=S)n1N3`, the growth was 106%.
With `Cc1cc(C)c2c(c1)N(C)c1ncnc(-n3c(C)nc4cc(C)ccc43)c1CC2C` (configuration not stated), the growth was 1.64% (active).
The same measure for `CCOC(=O)c1cnn(CC(O)c2ccc(F)cc2)c1NC(=O)Nc1ccccc1F` (configuration not stated): 102%; for `CNC(=O)c1cc(Oc2ccc3nc(NC(=O)Nc4cc(C(F)(F)F)cc(C(F)(F)F)c4)sc3c2)ccn1`: -39.8% (active); for `CCCCCCCC/C=C\CCCCCCCC(=O)OCCCCCC`: 93.6%.
As for `O=C(Nc1nccs1)c1noc2ccccc12`, the growth was 95%.
For `Clc1ccc(/C=C/c2ccccn2)c(Cl)c1` the value was 86%; for `COc1cc(NC(C)CCCN2C(=O)c3ccccc3C2=O)c2nccc(C)c2c1OC` (configuration not stated), 9.5% (active); for `S=C1CC(=S)NC(=S)N1`, 131%.
The same measure for `O=C1/C(=C\c2ccc(F)cc2)CN(C(=O)c2ccc([N+](=O)[O-])cc2)C/C1=C\c1ccc(F)cc1`: 65.1%; for `CC1=NCC2NC(=O)NC(C)=C12` (configuration not stated): 109%; for `COc1ccc2c(c1)OC13Oc4cc(OC)ccc4C=C1CCCCC3=C2`: 104%.
For `CCCC[C@@H](C=O)NC(=O)[C@H](CC(C)C)NC(=O)[C@H](CC(C)C)NC(=O)OCc1ccccc1` the value was -30.1% (active); for `CCN(CC)CCCC(C)Nc1c(-c2ccccc2)cnc2cc(Cl)ccc12` (configuration not stated), 56.3%; for `O=C(/C=C/c1ccco1)c1ccc(Nc2ccnc3cc(Cl)ccc23)cc1`, 6.28% (active).
`C=CC(=O)OC1CCC(C(C)(C)CC)CC1` (configuration not stated): the growth is 84%.
The same measure for `CCOc1ccc(/C=C/C(=O)c2ccccc2)cc1`: 70.3%.
For `COc1ccc2nc3nc4ccc[nH]c4cc3c2c1` the value was 85.6%; for `O=C(c1ccccc1)C(Br)C(Br)c1ccccc1` (configuration not stated), 39.5%.
The same measure for `CC(C)OC(C(=O)O)c1ccccc1` (configuration not stated): 129%; for `S=C(c1cccs1)N1CCN(c2cccc(Cl)c2)CC1`: 90.8%.
Take `COc1cc2nccc(Oc3ccc(NC(=O)C4(C(=O)Nc5ccc(F)cc5)CC4)cc3)c2cc1Oc1ccc(N)cn1`: the growth was 22.9%.
The same measure for `Clc1nc(-c2ccccn2)nc2sc3c(c12)CCCCCC3`: 96%; for `O=C(O)CCC/C=C\C[C@H]1C=CC(=O)/C1=C/C[C@@H](O)CCc1cccc(C(F)(F)F)c1`: -11.7% (active); for `NC(=NCCCC1(c2ccccc2)CCCC1)Nc1ccc(Cl)cc1`: 77.2%.
For `COc1ccc(-n2nnc3c(sc4ccccc43)c2=O)cc1` the value was 94.6%; for `CC(=O)Oc1cc2ccccc2cc1C(C)C`, 103%.
